# Reference: the supplement of paper PMC11417369
# In all, about 25,000 sequences were measured (“ln(normalized median fluorescence intensity)”: median about 9.3, highest 2% from about 10 on). This is one part of a sample in which the highest values are shown more often than they occur.
# Test system: PF3D7_0420300 AP2 domain 1 (GST-tagged)
# Test: gcPBM binding intensity (ln(normalized median fluorescence intensity)); higher = stronger DNA binding
# In short: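 Alexa488 anti-GST antibody, scanned at 488 nm, detected GST-tagged P. falciparum DNA-binding domains that had been expressed in E. coli and incubated for 1 h on an Agilent 4 × 180k array. The array carried primer-extended double-stranded 36-bp intergenic genomic probes and negative controls. Binding intensity is the highest Masliner-normalised natural-log median intensity across replicate spots of either orientation of each probe.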
row,Sequence,gcPBM binding intensity (ln)
1,ACCTATTTCAAACACACACACACACTAGCAAACATA [CACACA_site4695],10.3
2,AATATTTCTATATGAACATGCAATGTATCTTTTTAT [TGCATGCA_site738],9.13
3,ACATCGATTTATATTCTGCACTGAAGAAACTACAAC [GTGCAC_site9967],9.32
4,GAGTAAAAATTAAAATGTACATATTATATATATTTA [XGTACX_site1319],9.09
5,ACACGCACATATATATAAATATATATATATATAAAT [CACACA_negctrl_site1781],9.21
6,AATGTACACCCACCCACACACAAACAAATATATATA [CACACA_site5521],10.2
7,AAACATATAAACATATGTACATATAAACATATATAC [XGTACX_site5026],9.42
8,GTTTGTATGTCCAAATGTACATATGATTTTATGAAA [XGTACX_site6595],9.2
9,CATAATAATAGAAACACACACACATAGACATATATA [CACACA_site1308],10.2
10,TATTTATGTATATGCTGTACGCATTTGTGAAACATA [XGTACX_site4688],9.06
11,CATACACCCAGACACACACACATATATATATATATA [CACACA_site634],9.94
12,ATATCGGGTGCATTAACACACATTTATTTGAATAAA [CACACA_site2350],9.24
13,TATAGAAGCGTTCACACACACACATACATACCCATA [CACACA_site4915],10.3
14,AAAATAAAATATTTCTGTACTTATAACTATTCTATA [XGTACX_site8007],9.14
15,TATAAACATTATAAATGTACAAATATATATATATAT [XGTACX_site3218],9.28
16,ACCGTGGGAGGACACACACACACACGCACATATATA [CACACA_site6289],10.3
17,TATATATATACCAACACACATACATATATATATATA [CACACA_site1795],9.46
18,CACCCATAGAAACACACACACGCATAAAAAAAAAAA [CACACA_site1513],9.71
19,ATATTATTGTAGAAATGTACATATATATATATATAT [XGTACX_site1882],9.31
20,TTATAAAAAAAAATAACACACAGACATAAGAATAAA [CACACA_site9383],9.95
21,TATGAAATATTTATACACAGAACTTCATAATTTTCA [TGCATGCA_negctrl_site509],9.04
22,TATTAAACGAAACACACACACACACCCATATATAAA [CACACA_site759],10.2

row,Sequence,gcPBM binding intensity (ln)
1,AAAAAAATAAAGGATATACACACTAATTATATATAT [CACACA_site2812],9.64
2,TGTAGCCTGGAGAAGAGTACATAGTATCTGGTAGCT [XGTACX_site4943],9.12
3,CAAACAAACAGACACACACACACACCCAAAAATGAT [CACACA_site2430],10.4
4,TGGGAATAAAAACACACACACACACCGATATATATA [CACACA_site5875],10.3
5,TGGATGTTAATATAGTGTACATTTATAAGTCAGTAT [XGTACX_site2949],9.45
6,CGTGGGAGCAGACACACACACACACCCATATATATA [CACACA_site334],10.1
7,AATATATACATACATACATGCACATATATATATATA [TGCATGCA_site393],9.36
8,CCCATTTTGACAAAAAGTACAAGTTCAGGTTTTATA [XGTACX_site1532],9.22
9,TCACCATATAAACGTGCACACTACAAAAATATATAA [CACACA_site5413],9.26
10,CACACGCACGAACACACACACACACGCATATAAATA [CACACA_site6302],10.3
11,TACACAAAAATAAACACACACACATATAAATAAATA [CACACA_site6599],10.2
12,AAACATTTACTATATTGTACTTAAGATCTTATCGTA [XGTACX_site3919],9.06
13,TCCTTTTCATCTTGTAGTACGGAAATGTAGCTCCAA [XGTACX_site8563],9.09
14,ATATATATAAAACACACACACACATGGTTTAAAACT [CACACA_site4219],10.2
15,TATATACACGCACATACACACAAATAAAAAAACACC [CACACA_site7578],9.93
16,CTAAAATACGGACACACACACACATATATATATATA [CACACA_site6138],10.2
17,TATATATATATGTGTATACACACCTGATAAAGGTAT [CACACA_site2653],9.42
18,ATAAATTAAAAACACACACACATCTGGATACCCCTA [CACACA_site5780],10.1
19,TACATACATACATACATACACACATATATATATATA [CACACA_site1996],9.45
20,TTTGATAAATGATACACACACAATATTTATAAAATA [CACACA_site7040],9.72
21,TATATATATATATAAACACACATAAATATAAATATA [CACACA_site1121],9.6
22,AAAAAAATGAAACACACACACACATATATATATATA [CACACA_site1043],9.93
